“And” between values parts separate entries of the source, which are not always exact repeats. Equal values may be shown once. Inconclusive results are not listed. Where a call stands in place of a potency, no number is given. Values without a mark were called inactive. The source made the active and inactive calls. Calls come from the whole dose curve; as a rule, active = well fitted inhibition curve with a large enough effect; inconclusive = small, poorly fitted or top-dose-only effect; inactive = flat fitted curve, though single readings scatter.
Potency is the fitted concentration of half-maximal effect.

Glutathione peroxidase 1 (Homo sapiens), sequence (P07203 whole entry, looked up): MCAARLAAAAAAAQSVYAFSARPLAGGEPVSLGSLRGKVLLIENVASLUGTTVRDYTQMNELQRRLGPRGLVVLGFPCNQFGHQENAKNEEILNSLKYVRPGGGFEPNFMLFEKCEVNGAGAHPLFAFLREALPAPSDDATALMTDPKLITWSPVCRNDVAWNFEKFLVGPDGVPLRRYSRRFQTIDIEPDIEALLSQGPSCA

In the experiment the target is Glutathione peroxidase 1 (Homo sapiens) (UniProt P07203). Nature of the experiment: Primary qHTS Assay for Inhibitors of Recombinant Selenoprotein Glutathione Peroxidase 1 (GPX1) (AID 1845191). Note: nearly all actives have a fitted effect of over 65% in size. As to conditions: recombinant GPX1, GR-coupled NADPH fluorescence, 15 min; series mostly up to 48.8 µM; activity, negative = inhibition: at the top concentration. An excerpt:
Assay Provider: Elias S.J. Arner MD PhD.
Department of Medical Biochemistry and Biophysics
Karolinska Institutet, Solna, Stockholm, Sweden
Selenoprotein glutathione peroxidases (GPX), like the ubiquitously expressed GPX1 and the ferroptosis modulator GPX4, enact their antioxidant activities by reducing hydroperoxides using glutathione. […] GPX1 and GPX4 inhibitors have thus shown promise as anti-cancer agents. Existing inhibitors are often promiscuous, or modulate GPX activity only indirectly, so novel direct inhibitors identified through screening against GPX1 and GPX4 could be valuable. Here, we developed optimized glutathione reductase (GR)-coupled GPX assays for the biochemical high-throughput screen (HTS) of almost 12,000 compounds with known mechanisms of action. Initial hits were triaged using a GR counter-screen, assessed for isoform specificity using a separate GPX2 assay, and were assessed for general selenocysteine-targeting activity using a thioredoxin reductase (TXNRD1) assay. With this suite of assays, we identified novel GPX1/GPX2- and GPX4-specific inhibitors and can here present a validated pipeline for future discovery research for selenoprotein-targeting agents.
SEQUENCE No. (e.g., 1, 2, 3, etc.); […] (e.g., Cells, Incubation, Reagent, etc.); VALUE; DESCRIPTION.
1; Reagent 1; 3 uL; GPx1 enzyme or no enzyme control in 1536-well, black, solid Greiner assay plate.
2; Compound; 25 nL; Kalypsis pin tool (Wako USA) equipped with a 1536-well pin head.
3; Incubation; 30 min; room temperature.
4; Reagent 2; 1 uL; 10 nM GPX1, 1 mM GSH, 0.5 mM CHP, 0.5 mM NADPH, 100 nM GR, 0.01% BSA substrate
5; Detection; Fluorescence; ViewLux microplate reader, excitation 340 nm and emission 450 nm.
6; Incubation; 15 min; room temperature.
7; Detection; Fluorescence; ViewLux microplate reader, excitation 340 nm and emission 450 nm.
NOTES (numbers refer to Sequence numbers above)
1. 3 uL of 16.66 nM GPX1 and 0.016% BSA in assay buffer (50 mM Tris-HCl, 2 mM EDTA (pH 7.5), 150 mM NaCl) was added to columns 3-48 of 1536-well assay plates using a BioRAPTR Flying Reagent Dispenser (Let's Go Robotics (LGR), Carlsbad, CA). A no-enzyme control (0.01% BSA in TES assay buffer) was added to columns 1-2.
2. 25 nL of test compounds and DMSO controls were added to each well with a pin tool (Kalypsys).
3. The assay plates were incubated for 30 minutes at room temperature.
4. 1 uL of master mix (500 nM glutathione reductase (GR), 5 mM reduced glutathione (GSH), 2.5 mM NADPH in assay buffer) was added. 1 uL of cumene hydroperoxide (CHP) ([2.5 mM] in 50% EtOH) was then added within 5 minutes to initiate the reaction. Final concentrations were: 10 nM GPX1, 1 mM GSH, 0.5 mM CHP, 0.5 mM NADPH, 100 nM GR, 0.01% BSA.
5. Initial fluorescence readout (t=0) at 340/450 nm was measured using a ViewLux multimodal detector (PerkinElmer, Waltham, MA).
7. Endpoint fluorescence readout (t=15) at 340/450 nm was measured 15 min after room temperature incubation.
On the technique in general: In qHTS, concentration-response curves come from the screen itself.
As to `COc1cc2nccc(Oc3ccc(NC(=O)C4(C(=O)Nc5ccc(F)cc5)CC4)cc3)c2cc1OC`, the Potency result was “inactive”.

`CNc1nccc(-c2cccnc2Oc2cc(C(=O)Nc3cccc(C(F)(F)F)c3)ccc2C)n1`: the Potency entry is “inactive”.

With `CC(C)c1noc(N2CCC(COc3ccc(-c4ccc(S(C)(=O)=O)cc4)nc3)CC2)n1`, the outcome was inactive.

With `CC(C)(O)c1cc2nc(-c3cnc(N)nc3)nc(N3CCOCC3)c2s1`, the “activity, negative = inhibition” value was 4.93%.

As for `COCCn1c2c([n+](Cc3cnccn3)c1C)C(=O)c1ccccc1C2=O`, the “activity, negative = inhibition” value is -23.5%.

For `Cc1cc(CN2CCN(c3c(Br)cnc4nc(-c5ccc(N6CCN(C)CC6)cc5)[nH]c34)CC2)no1`, the Potency was 11.4 µM (active) and 12.9 µM (active).

`O=C(c1ccc(Nc2nccc(-c3cc4ccccc4s3)n2)cc1)N1CCC(N2CCCC2)CC1`: the Potency result was “inactive”.

As for `O=C(NCCCNc1nc(Nc2cccc(NC(=O)N3CCCC3)c2)ncc1I)c1cccs1`, the result was inactive.

`Cc1nc(N)ncc1-c1nc(N2CCOCC2)c2sc(C(C)(C)O)cc2n1`: the Potency result is “inactive”.

Consider `CN1CCN(c2ccc3nc(-c4c(N)c5c(F)cccc5[nH]c4=O)[nH]c3c2)CC1`, for which the “activity, negative = inhibition” value is 4.18%.

`COc1ccc(CC2c3cc(OC)c(OC)cc3CC[N+]2(C)CCC(=O)OCCCCCOC(=O)CC[N+]2(C)CCc3cc(OC)c(OC)cc3C2Cc2ccc(OC)c(OC)c2)cc1OC` (stereo not given): the Potency entry is “inactive”.

For `CN(C)c1nc(Cc2ccc(NC(=O)c3ccc4ccccc4c3)cc2)nc(Cl)c1CC(=O)O`, the “activity, negative = inhibition” value is -10.8%.

Regarding `OCCCNc1cc(-c2ccnc(Nc3cccc(Cl)c3)n2)ccn1`, the Potency result is “inactive”.

Consider `CNC(=O)c1c(F)cccc1Nc1nc(Nc2cc3c(cc2OC)CCN3C(=O)CN(C)C)nc2[nH]ccc12`, for which the Potency entry was “inactive”.

On to `C[C@@H]1CN(CC(=O)Nc2ccc3c(c2)Cc2cccc(-c4cc(=O)cc(N5CCOCC5)o4)c2S3)C[C@H](C)O1`, for which the result was inactive.

Take `O=C(O)CCCc1c[nH]c2ccccc12`: the “activity, negative = inhibition” value is 3.55%.

Regarding `CC(=O)OCCN1C(=O)c2c(C)nc3ccc(S(=O)(=O)N4CCOCC4)cc3c2C1=O`, the “activity, negative = inhibition” value was -0.0497%.

Take `CCOC(=O)C1=C(C)NC2=C(C(=O)CC(C)(C)C2)C1c1ccc(-c2ccccc2)cc1` (stereo not given): the Potency result was “inactive”.

In the case of `Nc1nccc(Oc2ccc(NC(=O)c3c[nH]cc(-c4ccc(F)cc4)c3=O)cc2F)c1Cl`, the “activity, negative = inhibition” value was -3.15%.

Consider `CC(=O)Nc1sc2c(c1-c1nc3ccccc3s1)CNC2`, for which the Potency was 3.6 µM (active).

With `Cn1cc(-c2ccncc2)c(-c2ccc(OCc3ccc4ccccc4n3)cc2)n1`, the “activity, negative = inhibition” value was 0.817%.

As for `Nc1nc(-c2nn(Cc3ccccc3F)c3ncccc23)nc(N)c1N1CCOCC1`, the “outcome” value is “inactive [at 27.7 µM]”.

For the compound `Cn1c2cc(S(C)=O)sc2c2cnn(Cc3cccc(N)c3)c(=O)c21` (stereo not given), the result was inactive.

With `Cc1ccc(C(=O)Nc2cccc(C(F)(F)F)c2)cc1-c1ccc2nc(NCCN3CCOCC3)ncc2c1`, the Potency entry is “inactive”.

Take `O=C(CCCCCCNC(=O)c1cnc(N(c2ccccc2)c2ccccc2)nc1)NO`: the Potency entry was “inactive”.

As to `CS(=O)(=O)c1ccc(-c2cnc(N)c(C(=O)Nc3ccccc3)n2)cc1`, the outcome was inactive.

In the case of `NC1(Cc2ccc(Cl)cc2)CCN(c2ncnc3[nH]ccc23)CC1`, the outcome was inactive.

With `COc1cc(-c2nn(C3CCC(N4CCN(C(C)=O)CC4)CC3)c3ncnc(N)c23)ccc1NC(=O)c1cc2ccccc2n1C` (stereo not given), the Potency result is “inactive”.

As to `Cn1c(CNc2ccc(C(=N)N)cc2)nc2cc(C(=O)N(CCC(=O)O)c3ccccn3)ccc21`, the “activity, negative = inhibition” value was -20.6%.

As to `OCc1ccc(-c2ccc(-c3ccc(CO)s3)o2)s1`, the “activity, negative = inhibition” value was -5.11%.

For `CCn1cc(-c2ccnc3[nH]c(-c4cccc(CN(C)C)c4)cc23)c(-c2ccc(NC(=O)N(C)C)cc2)n1`, the Potency result is “inactive”.

`C[C@@]12O[C@@H](C[C@]1(O)CO)n1c3ccccc3c3c4c(c5c6ccccc6n2c5c31)CNC4=O`: the result was inactive.

As for `O=C(CCCCCCC(=O)Nc1ccc([C@H]2O[C@@H](CSc3nc(-c4ccccc4)c(-c4ccccc4)o3)C[C@@H](c3ccc(CO)cc3)O2)cc1)NO`, the Potency entry is “inactive”.

For the compound `COc1cc2c(cc1-c1c(C)noc1C)ncc1[nH]c(=O)n([C@H](C)c3ccccn3)c12`, the Potency result is “inactive”.

In the case of `CNC(=O)c1nn(C)c2c1C(C)(C)Cc1cnc(Nc3ccc(N4CCN(C)CC4)cc3)nc1-2`, the Potency entry is “inactive”.

Regarding `C=CC(=O)Nc1cccc(Oc2nc(Nc3ccc(N4CCN(C)CC4)cc3OC)ncc2Cl)c1`, the Potency result was “inactive”.

For `Cc1ccc(-c2ncn(-c3ccc(Nc4nccc(-c5cccc(N6CCOCC6)c5)n4)cc3)n2)cn1`, the “activity, negative = inhibition” value is -11.9%.

Turning to `Cc1c(NC(=O)OC[C@@H]2COCCN2)cn2ncnc(Nc3ccc4c(cnn4Cc4cccc(F)c4)c3)c12`, the Potency result was “inactive”.

As to `c1nc2nc(Nc3ccc(N4CCOCC4)cc3)nc(NC3CCCCC3)c2[nH]1`, the Potency result was “inactive”.

Take `C#Cc1cccc(Nc2ncnc3cc(OC)c(OCCCCCCC(=O)NO)cc23)c1`: the Potency entry is “inactive”.

(Values after PubChem BioAssay (NCATS).)
